Laboratory results reported in PubChem BioAssay (NCI).
The panel holds about 83,000 compounds, 20% with a hit somewhere; the sample as a whole holds those more often.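 Negative percent growth values reflect cell death: -40 means 40% of the cells present at the start died, and -100 means all died.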 A number with no mark means an inactive call. Active and inactive are the calls of the source. Rule for the calls: active = growth percent below 10; inactive = the rest. *1 amine or outer side, *2 acyl side, *3 side chain or, on linkers, in order; H or OH if unused. Where a SMILES comes first, the peptide text is derived from it. Bridges are numbered along the chain shown (N, C = ends). Roman numbers before positions name the chains, in order. [ ]: non-standard residue; d: D form. Actinocin(1to9) = Cc1c2oc3c(C)ccc(C(=O)[*:2])c3nc-2c(C(=O)[*:1])c(N)c1=O; NMeV = CN[CH](C(=O)O)C(C)C; Sar = CNCC(=O)O

Assays:
Assay in all cases: NCI-60 one-dose screen, 48 h (100 = growth as untreated, 0 = no growth, -100 = all killed)
Conditions in all cases: 10 µM unless noted
[1] = system: NCI-H23 lung
[2] = system: NCI-H226 lung
[3] = system: NCI-H322M lung
[4] = system: HOP-62 NSCLC
[5] = system: HOP-92 NSCLC
[6] = system: NCI-H522 lung
[7] = system: A549/ATCC NSCLC
[8] = system: 786-0 renal
[9] = system: COLO 205 colon
[10] = system: DU-145 prostate
[11] = system: K-562 leukemia
[12] = system: MDA-MB-231 breast
[13] = system: RXF 393 renal
[14] = system: SF-268 CNS
[15] = system: SF-295 CNS
[16] = system: SF-539 CNS
[17] = system: UACC-257 melanoma
[18] = system: M14 melanoma
[19] = system: MALME-3M melanoma
[20] = system: NCI-H460 lung

Row | Structure (SMILES) | growth [1] | growth [2] | growth [3] | growth [4] | growth [5] | growth [6] | growth [7] | growth [8] | growth [9] | growth [10] | growth [11] | growth [12] | growth [13] | growth [14] | growth [15] | growth [16] | growth [17] | growth [18] | growth [19] | growth [20]
1 | CC1(C)OCC(COC(c2ccccc2)(c2ccccc2)c2ccccc2)O1 (configuration not stated) | 104% | 92.1% | 92.2% | 96.1% | 89.4% | 88.8% | 86.3% | 104% | 109% | 100% | 111% | 91.7% | 116% | 94.2% | 99.2% | 104% | 91.7% | 95.1% | – | –
2 | Oc1ccc2ccccc2c1N=Nc1ccccn1 | 42.6% | 19.1% | 47.8% | 30.1% | – | – | 53.5% | 7.32% (active) | 15.9% | 50.2% | 15.2% | 36.3% | 38.3% | 36% | 26.8% | 15.7% | 17.6% | 15.6% | 59.7% | –
3 | CCCCOS(=O)(=O)c1ccccc1 | 104% | 97.9% | 98% | 96.9% | 122% | – | 116% | 101% | 134% | 112% | 106% | 106% | – | 105% | 120% | 102% | 106% | 112% | 94.5% | –
4 | CCCOS(=O)(=O)c1ccccc1 | 101% | 103% | – | 84.6% | 76.1% | – | 111% | 121% | 108% | 118% | 128% | 107% | 112% | 106% | 113% | 102% | 111% | 115% | 111% | 106%
5 | Oc1ccc(Cl)cc1C(c1cc(Cl)ccc1O)C(Cl)(Cl)Cl | -25.2% (active) | 22.5% | 27.7% | 14.1% | -25.3% (active) | – | 28.7% | 15.2% | 49.4% | -47.8% (active) | 4.51% (active) | -63.6% (active) | – | 20.2% | 10.1% | 31.4% | 72.1% | 0.872% (active) | 11.9% | –
6 | CCOC(=O)NC(/C=C/c1ccccc1)NC(=O)OCC | 102% | 102% | 104% | 100% | 108% | 100% | – | 103% | 112% | 109% | 107% | – | 121% | 101% | 104% | 98.9% | 98.3% | 103% | 109% | –
7 | CCNc1nnnn1CC | 107% | 102% | 105% | 110% | – | 106% | 113% | – | 109% | 109% | 109% | 103% | 106% | 106% | 103% | 103% | 116% | 104% | 116% | –
8 | CC1(C)N=c2cc3c(cc2N1c1ccc(Cl)cc1)=Nc1ccccc1N3c1ccc(Cl)cc1 | 9.73% (active) | 53% | 75.2% | -19.2% (active) | -26.6% (active) | -22.1% (active) | – | 11.8% | 39.1% | – | -18.7% (active) | 83.3% | – | 49.6% | 31.7% | 79.7% | 40.5% | – | 79.4% | –
9 | CCCCCCCCCCCC1N=C(N)N=C(N)N1c1cccc(Br)c1 (configuration not stated) | 6.58% (active) | 39.1% | 54.4% | -8.64% (active) | – | – | 21.7% | 4.98% (active) | -77.3% (active) | 17.7% | -20.1% (active) | -48.1% (active) | -32.1% (active) | 8.27% (active) | 18.9% | 12% | 61.3% | 11.4% | 76% | –
10 | O=[N+]([O-])/C(=C/c1ccccc1)c1ccccc1 | 99.4% | 97.5% | 106% | – | 99.9% | 83% | – | 97.9% | 112% | 106% | 98.3% | 112% | 97.1% | 106% | 98.9% | 96% | 103% | 101% | 98.7% | –
11 | CC1=CC(=O)C=CC1(C)C(Cl)(Cl)Cl (configuration not stated) | 100% | 95.2% | 102% | 84.7% | 106% | 82.2% | – | 101% | 89.7% | 124% | 107% | 92.2% | 115% | 107% | 102% | – | 69.8% | 97.8% | 91.2% | –
12 | O=C1/C(=C\c2ccc([N+](=O)[O-])cc2)CS(=O)(=O)C/C1=C/c1ccc([N+](=O)[O-])cc1 | -83.2% (active) | -67.2% (active) | – | -95.2% (active) | -79.1% (active) | – | -50% (active) | -96.5% (active) | -82.4% (active) | -78.2% (active) | -27.8% (active) | -86.9% (active) | -100% (active) | -49% (active) | -16% (active) | -64% (active) | -89.8% (active) | – | -62.7% (active) | -54.5% (active)
13 | CCC(C)C1NC(=O)C(NC(=O)c2c3nc4c(C(=O)NC5C(=O)NC(C(C)CC)C(=O)N6CCCC6C(=O)N(C)CC(=O)N(C)C(C(C)C)C(=O)OC5C)ccc(C)c4oc-3c(C)c(=O)c2N)C(C)OC(=O)C(C(C)C)N(C)C(=O)CN(C)C(=O)C2CCCN2C1=O (configuration not stated) (I: TIP[Sar][NMeV] / II: TIP[Sar][NMeV]; ester I:1-I:C, II:1-II:C; linker I:N-II:N via Actinocin(1to9); configuration not given here) | -51.1% (active) | -16% (active) | – | -43.6% (active) | -16.6% (active) | -45.5% (active) | -15.2% (active) | -20.8% (active) | -67.6% (active) | 15.5% | 1.13% (active) | -12.7% (active) | 1.32% (active) | -11.7% (active) | -11.3% (active) | -36.9% (active) | -8.32% (active) | – | -74.1% (active) | -19.6% (active)
14 | CC1(C)CCCC2=C1C(=O)N(SC(Cl)(Cl)Cl)C2=O | 101% | 93.6% | – | 98.2% | 89.5% | – | 92.6% | 95% | 69.8% | 102% | 43.1% | 95.9% | 90% | 103% | 84.5% | 95.9% | 97.2% | 93.6% | 75.9% | 109%
15 | O=C(C[P+](c1ccccc1)(c1ccccc1)c1ccccc1)c1ccccc1 | 91.9% | 99.4% | – | 94.7% | 55.9% | 61.4% | 90.1% | 99.6% | 89.6% | 102% | 84% | 84.5% | 107% | 94.6% | 87.4% | 104% | 101% | 106% | 110% | 97.7%
16 | CCCCCCCCCCCCCCCCCC[S+](C)CC (configuration not stated) | 36.3% | 17.5% | – | 15.6% | 27.3% | 30.2% | 42.3% | 29.1% | -38% (active) | 64.3% | 47.9% | -2.38% (active) | -81% (active) | 30.6% | 68.8% | 31% | 45.8% | 4.94% (active) | – | 33.6%
